# TGFb inhibitor = TGF-b pathway inhibition. Potency, µM (top dose mostly 46.1 µM), for inactives: at the highest dose activity, negative = inhibition, actives largely listed as inhibitors. AID 588855. HepG2 CAGA-GFP TGF-b/SMAD3 reporter, GFP fluorescence, 18 h; TGF-beta stimulated, 500 pg/mL final. 1.2% of 410,000 active; note: % is set by controls: 0 for no effect and ±100 for the full control effect; nearly all actives have a fitted effect of over 65% in size
#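 Using HEPG2 CAGA-GFP reporter cells at 1000 cells/well, we pinned test compounds, stimulated with recombinant TGF-beta (500 pg/mL final) and measured total well GFP after 18 h.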
# HT1080NT lethal = kills 2HG-producing HT-1080-NT fibrosarcoma cells. HT-1080-NT fibrosarcoma viability, CellTiter-Glo ATP luminescence, 48 h. Potency, µM (doses to about 46.1 µM), for inactives: at the highest dose activity, negative = less viability, hits mostly cytotoxic. 1.6% of 360,000 active. AID 686970;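 note: NT is the 2HG producing partner of a matched IDH1 knockdown line; 0% = DMSO-treated cells and -100% = media-only wells without cells; nearly all actives have a fitted effect of over 55% in size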
#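 Compounds were tested in concentration-response format on HT-1080-NT cells for 48 hours at 37 degrees C. Cell viability came from CellTiter-Glo luminescence; curves were classified by r2, response magnitude and activity.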
# S2 tox = viability counter-screen for ATXN expression inhibitors; AID 651635; 0.49% of 400,000 active; Potency, µM (doses to about 56.7 µM), actives largely listed as cytotoxic; S2 cells (HEK-293 line with an ATXN2-luciferase reporter) viability, CellTiter-Fluor protease fluorescence, 24 h; note: nearly all actives have a fitted effect of over 40% in size
# ATXN2 expr inh = reduces ATXN2 reporter expression in HEK-293 cells. 0.72% of 360,000 active. Potency, µM (titrated, usually from 57 µM), inactives show top-dose activity change, negative = inhibition, actives largely listed as inhibitors. HEK-293 ATXN2-luciferase reporter, luminescence, 24 h; note: % is set by controls: 0 for no effect and ±100 for the full control effect; nearly all actives have a fitted effect of over 55% in size
#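 ATXN2-luciferase reporter cells (luciferase flanked by upstream and downstream ATXN2 gene portions) were treated 24 h at 37 °C with compounds at up to 57 uM. SteadyGlo luminescence gave expression; GF-AFC fluorescence gave viability.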
# HT1080 IDH1KD tx = HT-1080 IDH1 knockdown cell toxicity (counter line). HT-1080 IDH1 knockdown viability, ATP luminescence, 48 h. Potency, µM (series often up to 46.1 µM), for inactives: at the top dose activity, negative = toxicity, actives largely listed as cytotoxic. 2% of 360,000 active. AID 686971;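 note: 0% = DMSO wells and -100% = cell-free medium wells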
#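 CellTiter-Glo luminescence after 48 h compound exposure at 37 degrees C of IDH1-knockdown HT-1080 cells in 5% FBS RPMI. %Activity scaled between DMSO wells and cell-free media wells, with curves fitted and assigned curve classes.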
# HepG2 viability = HepG2 cytotoxicity, counter-screen for TGF-b inhibitors. HepG2 CAGA-GFP viability, ATP luminescence, 18 h. Potency, µM (highest dose often 46.1 µM), inactives show top-dose activity change, negative = cytotoxicity, most hits filed as cytotoxic. 0.76% of 410,000 active. AID 588856
#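 CellTiter-Glo luminescence gave cytotoxicity after 18 hours at 37 degrees C. The cells were HepG2 CAGA-GFP in 1% FBS DMEM, stimulated with 500 pg/mL TGF-beta after compound addition. %Activity was normalised to no-cell wells (complete cell-killing) and DMSO (no toxicity), and curves were fitted and classified.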
# Numbers without * were called inactive; i = inactive; ? = inconclusive; . = no result given; ! = not confirmed by another sample. In the library only some 3.8% were active in any assay of this set; here they are far more common. Calls come from the whole dose curve; as a rule, active = well fitted curve in the direction sought with a large enough effect; inconclusive = small, poorly fitted or top-dose-only effect, or another doubt; inactive = no such curve, though single readings can be large; an effect the other way counts as inactive or inconclusive. Potency is the fitted concentration of half-maximal effect.
SMILES,TGFb inhibitor,HT1080NT lethal,S2 tox,ATXN2 expr inh,HT1080 IDH1KD tx,HepG2 viability
C/C(=N/Nc1ccnc2cc(Cl)ccc12)c1ccc(O)cc1,?,-8%,?,-34%,-4%,-97%
COCC(=O)Nc1cc(C(=O)N[C@H]2CCCCNC2=O)c2c(c1)nc(-c1ccncc1)n2C,.,.,i,.,.,.
COc1ccccc1CCc1nc2ccccc2n1C1CCN(C(=O)c2cc(C)nn2C)CC1,.,.,i,.,.,.
COc1ccc(C)cc1-n1nnnc1SCc1nc(N)nc(N(C)C)n1,11µM*,?,i,-20%,?,-37%
Cc1ccc(S(=O)(=O)c2ccc(C)cc2)cc1,1%,6%,i,-6%,1%,-16%
COc1ccccc1S(=O)(=O)N1CCN(c2nc(-c3cccs3)nc3ccccc23)CC1,.,7%,.,.,0%,.
CCOc1ccc(Br)cc1CNCCSc1nnnn1-c1ccccc1,?,.,?,0%,.,-46%
Cn1cc([N+](=O)[O-])c(C(=O)Nc2nc(-c3ccc(Cl)cc3)cs2)n1,?,2.9µM*,i,3%,3.3µM*,6.3µM*
CC(=O)c1ccc(-c2cnc3c(NC=O)cc(-c4ccc(N5CCN(C)CC5)cc4)cn23)cc1,?,26µM*,?,-12%,?,-32%
COc1cccc(Nc2nc(C(N)C3CCCCC3)cs2)n1 (configuration not stated),?,?,.,0%,16µM*,16µM*
CS(=O)(=O)c1ccc(C(=O)OCC(=O)NC(=O)NC2CCCCC2)cc1[N+](=O)[O-],4.5µM*,.,.,.,.,6.3µM*
CCCC(=O)OCOC(=O)C1=C(C)NC(C)=C(C(=O)OC)C1c1cccc(Cl)c1Cl (configuration not stated),.,.,i,6%,.,.
COc1ccc(N2CCN(C(=O)c3cc(NC(C)=O)c4c(c3)ncn4CCc3ccccn3)CC2)cc1,.,.,i,.,.,.
COc1ccccc1C(=O)Nc1ccc2c(c1)nc(CCNC(=O)c1ccco1)n2C,?,?,i,-14%,4.6µM*,-14%
CC(C)CCOC(=O)C1C(c2ccccc2)C(C(=O)O)C1c1ccccc1 (configuration not stated),-4%,7.3µM*,i,1%,3.7µM*,-1%
CCC(=O)N1CCc2cc(S(=O)(=O)CCC(=O)Nc3cc(Cl)ccc3OC)ccc21,?,.,i,0%,.,-9%
CCOC(=O)c1[nH]c(C)c(C(=O)OCC(=O)NCc2ccc(OC)c(OC)c2)c1C,3%,1%,i,.,-4%,-25%
COC(=O)c1c(NC(=O)c2nc(SCc3ccc(C)cc3)ncc2Cl)sc2c1CCCC2,-1%,.,i,10%,.,-42%
Cc1cc(C)cc(NC(=O)CCc2nc3sc4c(c3c(=O)[nH]2)CCCC4)c1,?,-14%,?,8.9µM*,-13%,-85%
CC(C)=CCC/C(C)=C/CC/C(C)=C/C(=O)OCC(=O)[C@@]1(O)CC[C@H]2[C@@H]3CCC4=CC(=O)C=C[C@]4(C)[C@H]3[C@@H](O)C[C@@]21C,.,.,i,-10%,.,.
CCc1ccc(N=C2NC(=O)/C(=C/c3cc(OC)c(O)c(OC)c3)S2)cc1,?,-3%,?,.,-11%,-78%
O=C(C(Br)=Cc1ccccc1)c1ccccc1,10µM*,5.8µM*,?,20µM*,?,-96%
COc1cccc(-c2nc(CS(=O)(=O)CC(=O)Nc3c(C)cccc3C)c(C)o2)c1,-23%,-14%,?,-12%,-9%,-14%
O=C(c1ccc2c3n(nc2c1)-c1ccccc1CO3)N1CCOCC1,-9%,8.2µM*,i,14%,23µM*,7.9µM*
CCCN1CCN(C(=O)C2CCN(S(=O)(=O)c3c(C)noc3/C=C/c3ccc(C)cc3)CC2)CC1,?,16µM*,?,?,?,-61%
SMILES,TGFb inhibitor,HT1080NT lethal,S2 tox,ATXN2 expr inh,HT1080 IDH1KD tx,HepG2 viability
O=C(COc1ccccc1)NC(=S)N1CCc2ccccc21,5%,-1%,i,50%,3%,-1%
Cc1cc2c(c(-c3ccc4nc(C)ccc4c3)c1)OC(CNC(=O)Cc1ccn(C)c1)C2 (configuration not stated),.,.,i,.,.,.
C[C@@H]1CC(=O)NN=C1c1ccc(NN=C(C#N)C#N)cc1,.,.,25µM*,27µM*!,.,.
CC(C)=CCC[C@H](C)CC1Cc2[nH]c(=S)[nH]c(=O)c2C(c2ccc(F)cc2)O1 (some centres not stated),13µM*,1%,?,-7%,0%,14µM*
CCN(CC)/[N+]([O-])=N/Oc1cc(O/N=[N+](\[O-])N(C)C)c([N+](=O)[O-])cc1[N+](=O)[O-],6.3µM*,.,.,.,.,10µM*
Cc1cc(C(C)(C)C)cc(C)c1Cn1c2[n+](c3ccc(C(F)(F)F)cc31)CCCCC2,?,15µM*,i,?,?,-51%
NC(c1csc(Nc2ccc(C(F)(F)F)cn2)n1)C1CCCCC1 (configuration not stated),?,?,i,?,18µM*,-87%
COCCc1nn2c(=O)cc(COC(=O)c3ccc(Br)cc3)nc2s1,1%,.,i,-7%,.,-35%
Cc1c2cnn(CC(=O)NCCc3ccccc3)c(=O)c2c(C)n1Cc1ccccc1,-30%,.,.,.,.,-70%
Cc1ccc(NC(=O)CCl)cc1S(=O)(=O)N1CCCCCC1,?,16µM*,?,?,8.2µM*,-41%
N/C(=N\N=C/c1ccc(Br)cc1)N/N=C\c1ccc(Br)cc1,?,?,i,-3%,?,11µM*
O=C(NN=Cc1ccc2c(c1)OCO2)NN=Cc1ccc2c(c1)OCO2,4%,-23%,i,27%,-30%,-28%
COc1ccc(CN2CCN(C(c3ccc(F)cc3)c3ccc(F)cc3)CC2)c(OC)c1OC,?,?,?,40µM*!,?,-28%
CCCCCCCn1c2c(c(=N)c3ccccc31)CCC2,?,?,?,.,12µM*,2%
CCOc1ccc(-n2c(SCC(=O)Nc3ccc(CC)cc3)nc3n[nH]c(C)c3c2=N)cc1,?,?,?,-31%,18µM*,-54%
CCn1c(=O)cc(OCC(=O)N2CCN(c3cccc(Cl)c3)CC2)c2ccccc21,-4%,.,i,2%,.,-19%

# From PubChem BioAssay
